Data: PubChem BioAssay (NCATS)
Records with an inconclusive call do not appear. Activity calls are given as the source filed them. Unless noted, the call rests on the fitted dose curve; in most records, active means well fitted curve in the direction sought with a large enough effect; inconclusive means small, poorly fitted or top-dose-only effect, or another doubt; inactive means no such curve, though single readings can be large; an effect the other way counts as inactive or inconclusive.

Columns and labels:
[1] = target: Rap guanine nucleotide exchange factor 3 (Homo sapiens) (UniProt O95398); assay: Confirmatory qHTS for antagonist of cAMP-regulated guanine nucleotide exchange factor 3 (EPAC1) (AID 1645880); conditions: EPAC1 Rap1B-BODIPY-GDP exchange, fluorescence; activity, negative = inhibition: at 115 µM (top of the series);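 further: plate controls were DMSO only for no effect and full effect of the ATA control for full effect; nearly all actives have a fitted effect of over 55% in size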
Sequence of Rap guanine nucleotide exchange factor 3 (Homo sapiens) (O95398 whole entry, looked up): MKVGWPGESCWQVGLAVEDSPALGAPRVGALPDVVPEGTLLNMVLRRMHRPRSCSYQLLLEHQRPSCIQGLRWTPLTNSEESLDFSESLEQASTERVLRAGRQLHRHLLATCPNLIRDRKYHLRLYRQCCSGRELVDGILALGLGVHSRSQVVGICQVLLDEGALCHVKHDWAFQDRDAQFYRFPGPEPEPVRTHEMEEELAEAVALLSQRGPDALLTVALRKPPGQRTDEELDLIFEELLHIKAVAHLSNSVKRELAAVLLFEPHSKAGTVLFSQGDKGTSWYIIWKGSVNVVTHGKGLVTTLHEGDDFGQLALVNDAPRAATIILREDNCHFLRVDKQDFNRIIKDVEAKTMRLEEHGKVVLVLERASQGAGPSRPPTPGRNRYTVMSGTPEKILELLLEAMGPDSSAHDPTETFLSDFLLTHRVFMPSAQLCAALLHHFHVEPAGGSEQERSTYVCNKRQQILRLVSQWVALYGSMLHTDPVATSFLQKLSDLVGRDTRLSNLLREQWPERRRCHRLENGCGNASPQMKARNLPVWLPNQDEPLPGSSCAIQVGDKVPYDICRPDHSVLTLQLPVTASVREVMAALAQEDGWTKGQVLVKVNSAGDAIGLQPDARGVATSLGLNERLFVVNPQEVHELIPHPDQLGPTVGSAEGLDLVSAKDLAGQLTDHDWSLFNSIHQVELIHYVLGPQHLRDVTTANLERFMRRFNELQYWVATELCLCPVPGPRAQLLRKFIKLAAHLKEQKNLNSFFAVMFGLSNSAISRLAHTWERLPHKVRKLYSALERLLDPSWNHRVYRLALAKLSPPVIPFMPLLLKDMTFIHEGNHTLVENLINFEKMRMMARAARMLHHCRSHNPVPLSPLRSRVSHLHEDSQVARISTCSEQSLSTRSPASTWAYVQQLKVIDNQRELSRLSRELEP
Method in brief: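 Nucleotide exchange uses 100 nM EPAC1, 250 nM RAP1B-BODIPY-GDP and 50 uM GDP, with compounds in a concentration-titration series. After 5 min at room temperature, fluorescence (480 nm ex/540 nm em) is read every 5 min for 30 min. Data are normalized to control ATA and DMSO.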

[2] = target: Rap guanine nucleotide exchange factor 3 (Homo sapiens) (UniProt O95398); assay: Confirmatory qHTS for agonist of cAMP-regulated guanine nucleotide exchange factor 3 (EPAC1) (AID 1645881); conditions: EPAC1 Rap1B BODIPY-GDP exchange fluorescence; series mostly up to 154 µM;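 further: EPAC1 catalysed release of BODIPY-GDP from Rap1B seen as fluorescence loss; 100% = effect of cAMP agonist control; nearly all actives have a fitted effect of over 75% in size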
[3] = target: Rap guanine nucleotide exchange factor 4 (Homo sapiens) (UniProt Q8WZA2); assay: Confirmatory qHTS for agonist of cAMP-regulated guanine nucleotide exchange factor 4 (EPAC2) (AID 1645884); conditions: EPAC2 GEF activity, Rap1B-BODIPY-GDP fluorescence; series mostly up to 154 µM;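 further: nucleotide exchange releases bodipy-GDP from Rap1 and this lowers its fluorescence; on the % scale 0 is the no-effect control and ±100 the full control effect; nearly all actives have a fitted effect of over 65% in size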
Sequence of Rap guanine nucleotide exchange factor 4 (Homo sapiens) (Q8WZA2 whole entry, looked up): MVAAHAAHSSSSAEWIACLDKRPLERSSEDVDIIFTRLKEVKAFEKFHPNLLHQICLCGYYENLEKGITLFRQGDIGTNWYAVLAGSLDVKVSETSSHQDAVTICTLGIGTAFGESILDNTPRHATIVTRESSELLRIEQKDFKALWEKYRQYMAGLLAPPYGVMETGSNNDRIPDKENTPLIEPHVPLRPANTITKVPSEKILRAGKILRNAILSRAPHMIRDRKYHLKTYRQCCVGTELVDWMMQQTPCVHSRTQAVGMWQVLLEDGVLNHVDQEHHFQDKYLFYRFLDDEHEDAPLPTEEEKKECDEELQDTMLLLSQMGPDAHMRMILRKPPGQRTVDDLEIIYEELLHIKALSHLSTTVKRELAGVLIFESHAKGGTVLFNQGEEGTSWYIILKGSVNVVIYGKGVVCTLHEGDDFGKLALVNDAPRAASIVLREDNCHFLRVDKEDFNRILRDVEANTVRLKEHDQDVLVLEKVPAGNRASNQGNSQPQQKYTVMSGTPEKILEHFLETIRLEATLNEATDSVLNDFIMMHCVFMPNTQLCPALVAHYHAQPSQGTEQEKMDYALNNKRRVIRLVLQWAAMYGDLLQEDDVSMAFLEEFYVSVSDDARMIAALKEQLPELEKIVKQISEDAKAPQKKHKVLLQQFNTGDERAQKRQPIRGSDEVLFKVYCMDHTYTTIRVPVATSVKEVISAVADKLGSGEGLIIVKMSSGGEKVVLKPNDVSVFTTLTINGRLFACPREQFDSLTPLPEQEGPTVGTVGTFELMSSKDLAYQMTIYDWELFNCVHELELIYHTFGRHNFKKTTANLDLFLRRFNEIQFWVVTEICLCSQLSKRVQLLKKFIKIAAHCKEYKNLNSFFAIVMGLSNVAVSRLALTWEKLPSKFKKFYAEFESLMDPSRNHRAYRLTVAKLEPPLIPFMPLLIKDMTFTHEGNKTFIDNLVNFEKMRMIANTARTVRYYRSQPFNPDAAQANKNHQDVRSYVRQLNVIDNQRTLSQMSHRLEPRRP

[4] = target: Rap guanine nucleotide exchange factor 4 (Homo sapiens) (UniProt Q8WZA2); assay: Confirmatory qHTS for antagonist of cAMP-regulated guanine nucleotide exchange factor 4 (EPAC2) (AID 1645885); conditions: EPAC2 Rap1B-BODIPY-GDP exchange fluorescence, biochemical; series mostly up to 12.7 µM; further: nearly all actives have a fitted effect of over 25% in size; on activity change, negative = inhibition: on the % scale 0 is the no-effect control and ±100 the full control effect
[5] = target: Rap guanine nucleotide exchange factor 3 (Homo sapiens) (UniProt O95398); assay: Counterscreen qHTS for antagonist of cAMP-regulated guanine nucleotide exchange factor 3 (EPAC1) (AID 1645888); conditions: Rap1B-BODIPY-GDP nucleotide exchange, fluorescence; series mostly up to 154 µM;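 further: fluorescence loss as bound BODIPY-GDP is released from Rap1B; % of control where 0% means no effect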
Method in brief: (§1)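 Measured: fluorescence of BODIPY-GDP bound to Rap1B, which falls as exchange proceeds. Conditions include 50 uM competing GDP, 5 and 30 min reads, and a later cAMP challenge for antagonist detection.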

[6] = target: Rap guanine nucleotide exchange factor 3 (Homo sapiens) (UniProt O95398); assay: Counterscreen qHTS for agonist of cAMP-regulated guanine nucleotide exchange factor 3 (EPAC1) (AID 1645889); conditions: EPAC1 Rap1B-BODIPY-GDP exchange, fluorescence; series mostly up to 154 µM; further: % of control where 0% means no effect; nearly all actives have a fitted effect of over 40% in size
Method in brief: as §1

[7] = target: Lysosomal acid glucosylceramidase (Homo sapiens) (UniProt P04062); assay: Glucocerebrosidase-p2 (AID 348; in the data active means potency below about 10 µM; further: potency means the concentration at half of the fitted maximal effect); conditions: purified GBA, blue fluorogenic substrate, 40 min
Sequence of Lysosomal acid glucosylceramidase (Homo sapiens) (P04062 whole entry, looked up): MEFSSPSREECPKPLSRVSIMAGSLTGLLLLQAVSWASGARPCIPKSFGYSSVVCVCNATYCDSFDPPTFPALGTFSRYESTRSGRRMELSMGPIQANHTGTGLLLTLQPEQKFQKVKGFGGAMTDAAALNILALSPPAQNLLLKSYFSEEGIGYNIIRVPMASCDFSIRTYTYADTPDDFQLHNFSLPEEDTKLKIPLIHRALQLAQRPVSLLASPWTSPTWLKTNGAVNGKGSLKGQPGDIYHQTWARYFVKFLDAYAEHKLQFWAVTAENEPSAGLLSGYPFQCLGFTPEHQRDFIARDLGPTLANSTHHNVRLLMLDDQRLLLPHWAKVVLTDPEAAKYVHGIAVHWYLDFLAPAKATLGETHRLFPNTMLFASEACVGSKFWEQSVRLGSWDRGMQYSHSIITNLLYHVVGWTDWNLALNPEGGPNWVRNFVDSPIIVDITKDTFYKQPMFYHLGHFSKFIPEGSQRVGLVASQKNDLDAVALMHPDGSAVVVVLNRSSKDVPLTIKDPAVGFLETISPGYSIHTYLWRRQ
Method in brief: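 Compounds titrated from 0.6 nM upwards against 0.2 nM enzyme in pH 5.9 citric acid/KH2PO4, taurocholate, tween-20; blue fluorogenic substrate 80 uM, 40 min room temperature, stopped and read Ex 365/Em 440 for AC50.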

[8] = target: Cytochrome P450 1A2 (Homo sapiens) (UniProt P05177); assay: p450-cyp1a2 (AID 410; calls by dose curve; further: potency means the concentration at half of the fitted maximal effect); conditions: recombinant CYP1A2, luciferin-ME demethylation, luminescence; series mostly up to 57 µM
Sequence of Cytochrome P450 1A2 (Homo sapiens) (P05177 whole entry, looked up): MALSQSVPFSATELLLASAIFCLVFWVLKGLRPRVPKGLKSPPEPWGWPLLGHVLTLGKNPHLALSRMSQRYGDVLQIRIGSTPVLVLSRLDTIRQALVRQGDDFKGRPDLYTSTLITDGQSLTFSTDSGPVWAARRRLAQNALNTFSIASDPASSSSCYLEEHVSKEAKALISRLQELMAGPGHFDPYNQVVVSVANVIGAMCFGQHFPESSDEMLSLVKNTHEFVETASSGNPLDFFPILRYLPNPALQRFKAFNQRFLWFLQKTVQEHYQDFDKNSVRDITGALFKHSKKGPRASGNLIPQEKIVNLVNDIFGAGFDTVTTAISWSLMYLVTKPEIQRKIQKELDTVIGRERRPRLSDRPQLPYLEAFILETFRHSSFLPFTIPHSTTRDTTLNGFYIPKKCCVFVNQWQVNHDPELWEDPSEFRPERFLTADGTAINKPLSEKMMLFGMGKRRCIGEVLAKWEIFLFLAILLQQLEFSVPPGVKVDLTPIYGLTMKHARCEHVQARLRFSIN
Method in brief: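 20nM CYP1A2 with 100uM Luciferin-ME (at Km) in 100mM KPO4; compound preincubated 10 min, NADPH regeneration added, 60 min at room temperature. Luciferin quantified by luminescence after detection reagent; normalized to 57 uM furafylline.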

[9] = target: Mitogen-activated protein kinase 10 (Mus musculus) (UniProt Q61831); assay: JNK3 AlphaScreen Assay (AID 530; active means well fitted curve in either direction with a large enough effect, not every such curve was filed as active;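 further: kinase came from lysate of stimulated human HepG2 cells; signal reports phosphorylation of biotinylated GST-cJun 1-79 at Ser73 with 10 µM ATP; on the % scale 0 is the no-effect control and ±100 the full control effect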); conditions: JNK3 lysate, c-Jun phosphorylation; series mostly up to 57.1 µM
Method in brief: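 Inhibitors reduce antibody binding to phosphorylated biotin-cJun, lowering AlphaScreen luminescence. Lysates from HepG2 cells pre-activated by IL-1beta plus TNF-alpha supplied JNK3; compounds were titrated.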

[10] = target: 3',5'-cyclic-AMP phosphodiesterase 4B (Homo sapiens) (UniProt Q07343); assay: qHTS Assay for Inhibitors of PDE-IV (AID 607; active means well fitted activation curve with a large enough effect in the main read-out, with a control signal flat, not every such curve was filed as active; further: % of control where 0% means no effect); conditions: HEK293 ACTOne CNG channel cells, membrane potential fluorescence; series mostly up to 22.9 µM
Sequence of 3',5'-cyclic-AMP phosphodiesterase 4B (Homo sapiens) (Q07343 whole entry, looked up): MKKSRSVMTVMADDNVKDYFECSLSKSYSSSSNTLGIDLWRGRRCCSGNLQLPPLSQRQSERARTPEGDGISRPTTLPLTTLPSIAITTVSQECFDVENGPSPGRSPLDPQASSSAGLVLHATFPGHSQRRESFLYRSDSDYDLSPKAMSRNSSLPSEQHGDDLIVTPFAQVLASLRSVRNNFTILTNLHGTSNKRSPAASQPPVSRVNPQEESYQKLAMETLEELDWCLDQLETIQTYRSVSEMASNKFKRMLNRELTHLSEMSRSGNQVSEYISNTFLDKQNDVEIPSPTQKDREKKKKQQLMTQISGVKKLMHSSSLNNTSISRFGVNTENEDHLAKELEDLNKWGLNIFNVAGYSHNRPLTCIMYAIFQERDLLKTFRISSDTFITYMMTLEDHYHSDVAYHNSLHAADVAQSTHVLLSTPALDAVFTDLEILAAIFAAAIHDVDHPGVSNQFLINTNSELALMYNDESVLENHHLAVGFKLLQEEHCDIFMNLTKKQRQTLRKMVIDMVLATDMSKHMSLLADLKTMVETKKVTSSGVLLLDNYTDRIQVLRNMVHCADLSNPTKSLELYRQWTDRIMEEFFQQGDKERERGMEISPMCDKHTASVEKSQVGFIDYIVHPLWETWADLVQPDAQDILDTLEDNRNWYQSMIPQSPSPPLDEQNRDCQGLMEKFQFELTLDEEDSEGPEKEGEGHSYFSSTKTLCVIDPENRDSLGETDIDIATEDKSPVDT
Method in brief: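 The readout is membrane depolarisation from a cAMP-sensing CNG channel, detected with a potential dye at ex 535/em 590. Cells were HEK293-derived (endogenous PDE-IV) at 1000 cells/well, titrated up to 22.9 uM final.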

[11] = target: Cytochrome P450 3A4 (Homo sapiens) (UniProt P08684); assay: qHTS Assay for Activators of Cytochrome P450 3A4 (AID 885); conditions: recombinant CYP3A4, Luciferin-PPXE luminescence, 60 min; series mostly up to 57.1 µM; further: nearly all actives have a fitted effect of over 65% in size
Sequence of Cytochrome P450 3A4 (Homo sapiens) (P08684 whole entry, looked up): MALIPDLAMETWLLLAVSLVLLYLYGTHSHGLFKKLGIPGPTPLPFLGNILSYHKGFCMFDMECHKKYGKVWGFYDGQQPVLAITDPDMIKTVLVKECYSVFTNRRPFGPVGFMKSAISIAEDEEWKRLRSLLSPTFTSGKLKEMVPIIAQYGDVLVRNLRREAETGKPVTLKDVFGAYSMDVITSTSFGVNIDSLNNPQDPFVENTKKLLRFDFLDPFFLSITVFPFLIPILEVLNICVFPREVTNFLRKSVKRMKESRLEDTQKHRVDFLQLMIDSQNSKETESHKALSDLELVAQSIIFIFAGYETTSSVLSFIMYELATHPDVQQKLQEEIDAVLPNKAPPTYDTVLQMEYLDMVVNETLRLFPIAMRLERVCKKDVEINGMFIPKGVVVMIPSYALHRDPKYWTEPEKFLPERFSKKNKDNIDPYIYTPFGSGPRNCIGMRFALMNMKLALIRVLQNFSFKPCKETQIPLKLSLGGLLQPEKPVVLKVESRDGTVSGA
Method in brief: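 Steps: enzyme/substrate mix dispensed; compound added, 10 min RT; NADPH regeneration solution added, 60 min RT; luciferin detection buffer stops reaction; 20 min later luminescence measured.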

[12] = target: Cytochrome P450 2C19 (Homo sapiens) (UniProt P33261); assay: qHTS Assay for Inhibitors and Substrates of Cytochrome P450 2C19 (AID 899); conditions: recombinant CYP2C19, luciferin-H EGE luminescence; series mostly up to 57.1 µM; further: potency means the concentration at half of the fitted maximal effect; nearly all actives have a fitted effect of over 60% in size
Sequence of Cytochrome P450 2C19 (Homo sapiens) (P33261 whole entry, looked up): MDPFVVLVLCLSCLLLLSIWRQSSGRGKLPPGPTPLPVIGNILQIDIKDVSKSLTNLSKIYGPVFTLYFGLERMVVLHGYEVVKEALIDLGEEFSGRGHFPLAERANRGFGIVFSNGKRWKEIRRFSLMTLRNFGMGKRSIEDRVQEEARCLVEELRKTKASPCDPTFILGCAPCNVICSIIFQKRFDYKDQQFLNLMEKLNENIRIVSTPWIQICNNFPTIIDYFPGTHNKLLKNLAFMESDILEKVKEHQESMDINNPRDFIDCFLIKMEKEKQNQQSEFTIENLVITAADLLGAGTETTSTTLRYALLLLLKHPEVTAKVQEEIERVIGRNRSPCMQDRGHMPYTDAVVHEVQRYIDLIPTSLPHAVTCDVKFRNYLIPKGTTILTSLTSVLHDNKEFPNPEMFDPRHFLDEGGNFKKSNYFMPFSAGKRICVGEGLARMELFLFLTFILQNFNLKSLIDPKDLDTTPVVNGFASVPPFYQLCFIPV
Method in brief: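 NADPH-dependent conversion of Luciferin-H EGE (10uM, at KM) by 5nM enzyme in 50mM KPO4, 60 min at 37C following 10 min compound preincubation. Stopped with luciferin detection buffer; luminescence read after 20 min.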

O=C1CCc2cc(NS(=O)(=O)c3ccc([N+](=O)[O-])cc3)cc3c2N1CC3
inactive: Potency [1] | Potency [2] | Potency [3] | Potency [4] | Potency [5] | Potency [6]

CCN1CCN(c2ccc(S(=O)(=O)N3CCOCC3)cc2NC(=O)c2cc(Cl)nc3ccccc23)CC1
inactive: Potency [1] | Potency [2] | activation [3] 4.04% [at 17.1 µM, percent relative to cAMP agonist control] | Potency [4] | activity change, negative = inhibition [5] 7.51% [at 30.8 µM] | activation [6] 5.03% [at 30.8 µM]

CN(CC(=O)Nc1ccccc1Sc1ccccc1)C1CCCCC1
inactive: Potency [1] | Potency [2] | Potency [3] | Potency [4] | Potency [5] | Potency [6]

c1ccc(NN(Cc2cnccn2)c2ccccc2)cc1
active: Potency [8] 2 µM | Potency [12] 2 µM
inactive: Potency [7] > 11.4 µM | activity change, negative = inhibition [9] 3.55% [at 11.4 µM] | Potency [10] | activity change, positive = activation [11] -52.2% [at 11.4 µM]
